The text below walks through data of paper PMC5540273 (PLoS ONE, 2017).

Common to all, as to conditions: concentration: 1 μM, replicates: in singlicate; n = 1
In test [1] the test system is T1, PIK4CB.
T1 construct: gene PI4KB

The subject of test [2] is PIKFYVE.
Test [3] concerns PIM1.
Test [4] relates to PIM2.
Test [5] concerns PIM3.
Test [6] deals with PIP5K1A.
In test [7] the test system is PIP5K1C.
Test [8] concerns PIP5K2B.
The subject of test [9] is T2, PIP5K2C.
T2 construct: gene PIP4K2C

Test [10] has as its system T3, PKAC-alpha.
T3 construct: gene PRKACA
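Note: KINOMEscan kinase panel screen.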

Consider `Cc1ccc(NC(=O)Nc2ccc(Cl)c(C(F)(F)F)c2)cc1-c1ccc(C(=O)Nc2ccncc2)cc1` [GSK1398470], for which the “%Inh” value in test [1] is listed as 0%; in test [2] it was 0%; in test [3] it was 23%; in test [4], 1%; in test [5] it was 21%; in [6] it was 0%. For the same compound, the “%Inh” value in test [7] amounted to 23%; in test [8], 0%; in [9], 8%; in [10], 15%.
Consider `COc1ccc(Nc2nccc(NCCNC(=O)Nc3cc(C)ccc3C)n2)cc1` [GSK1379899], for which the “%Inh” value in test [1], in test [2], in test [3], in test [4], in [5] and in test [6] was 0% in each case. The “%Inh” value in test [7] stood at 18%; in test [8], 6%; in test [9], 39%; in test [10], 0%.
For `CCCCc1nn2ncccc2c1-c1ccnc(NC2CC2)n1` [GW684374], the “%Inh” value in [1] is given as 35%; in test [2], 0%; in [3], 0%; in test [4], 0%; in test [5], 0%; in test [6], 0%. The “%Inh” value in [7] was 36%; in [8], 0%; in [9], 75%; in test [10], 0%.
Take `Fc1ccc(-c2nc[nH]c2-c2ccncc2)cc1` [SB-217360]: the “%Inh” value in test [1] is 0%; in test [2], 32%; in [3] it was 19%; in test [4], 0%; in [5], 11%; in test [6] it was 19%. Further, the “%Inh” value came to 0% in [7], 0% in test [8], 2% in [9] and 25% in test [10].
`NS(=O)(=O)c1cccc(N/C=C2\C(=O)Nc3ccc(S(=O)(=O)Cc4c(Cl)cccc4Cl)cc32)c1` [GSK398099]: the “%Inh” value in test [1] was found to be 87%; in [2] it was 0%; in test [3], 0%; in test [4] it was 0%; in test [5] it was 0%; in test [6], 0%. In addition, the “%Inh” value in test [7] turned out to be 0%; in test [8] it was 0%; in [9], 1%; in [10], 0%.
